# The campaign covered roughly 420,000 compounds. About 64,000 (15%) were called active. Roughly 27% stayed inconclusive and do not appear here. The list is a sample of the results. Unmarked numbers belong to inactive results. The call rests on the fitted dose curve; in most records, active means well fitted inhibition curve with a large enough effect; inconclusive means small, poorly fitted or top-dose-only effect; inactive means flat fitted curve, though single readings scatter.
# Assay: qHTS for Inhibitors of human tyrosyl-DNA phosphodiesterase 1 (TDP1): qHTS in cells in absence of CPT; further: nearly all actives have a fitted effect of over 55% in size
# Conditions: DT40 Tdp1-/- hTDP1 cells, no CPT, ATP luminescence, 48 h; activity change, negative = growth inhibition: at 46.2 µM (top of the series)
# Outline: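 Compound effects on proliferation are scored in DT40 Tdp1-/-;hTDP1 cells in the absence of CPT. ATP levels (CellTiter-Glo luminescence) are recorded after a ≥48 hr, 37 °C incubation.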
# On the % scale 0 is the no-effect control and ±100 the full control effect; potency means the concentration at half of the fitted maximal effect.
SMILES,"activity change, negative = growth inhibition",Potency
CC1(C)Oc2ccc(C(=O)N3CCOCC3)cc2N(CC(=O)Nc2ccccc2)C1=O,-9.51%,–
CC(OC(=O)c1ccc(-n2cnnn2)cc1)C(=O)NCc1ccccc1 (centres undefined),-20.2%,–
CC(C)n1c(C(O)c2ccccc2)nc2ccccc21 (centres undefined),-4.93%,–
O=C(Cc1nn[nH]n1)NCCC1=CCCCC1,-18.9%,–
COc1ccc(N(CC(=O)NCC2CCCO2)C(=O)CCC(=O)Nc2nccs2)c(OC)c1 (centres undefined),-20.4%,–
Cc1nc2ccccn2c1C(=O)NN=C1CCN(C)CC1,12%,–
CC(=NNC(=S)N1CCCCCC1)c1ccccn1,–,0.0164 µM (active)
O=[N+]([O-])c1ccc(NS(=O)(=O)c2ccccc2)c(Cl)c1,–,20.6 µM (active)
N#Cc1ccc(-c2cccs2)nc1SCc1ccc(Br)cc1,-9.03%,–
CCCCn1c(=O)c2oc3ccccc3c2n(CC(=O)Nc2ccccc2OC)c1=O,-4.94%,–
N#Cc1ccccc1NC(=O)c1ccc2c(c1)OCO2,-7.95%,–
Cc1noc(C)c1COc1ccc2ccc(=O)oc2c1,1.31%,–
Fc1ccc(CN2CCc3nc(Nc4ccccc4)ncc3C2)cc1F,–,20.6 µM (active)
CCn1c(CNC(=O)C23CC4CC(CC(C4)C2)C3)nnc1SCC(=O)Nc1ccc(OC)cc1,-26.1%,–
COc1cccc(C(=O)NCCSc2ccc(Br)cc2)c1,-15.9%,–
CS(=O)(=O)NCc1ccc(C(=O)NCc2ccccc2)cc1,-11.1%,–
COc1cccc(NC(=O)CN(C)C(=O)CSCc2nc3scc(-c4cccs4)c3c(=O)[nH]2)c1,1.04%,–
CCOc1cccc(/C=N/NC(=S)NCCN2CCOCC2)c1O,–,2.91 µM (active)
O=C(Nc1ncc2c(n1)CC(c1ccco1)CC2=O)c1ccc(Cl)cc1 (centres undefined),-25.7%,–
COc1cccc(NC(=O)N2C3CCCC2CC(NC(C)=O)C3)c1 (centres undefined),22.8%,–
O=C(Nc1ccccc1F)c1ccc2c(c1)OCO2,-4.9%,–
COc1cc(S(=O)(=O)Nc2ncn[nH]2)ccc1Cl,0.0265%,–
COc1ccccc1CNc1ncncc1-c1cccnc1,-3.33%,–
NC(=O)c1cc(-c2cccnc2)nc2ccc(Br)cc12,-13.9%,–
CC(=O)N/C(=C/c1ccc(OC(F)F)cc1)C(=O)O,-7.71%,–
Nn1c(SCC(=O)NC(=O)NC2CCCC2)nnc1-c1ccccc1F,-9.8%,–

SMILES,"activity change, negative = growth inhibition",Potency
COC(=O)Cn1cc(/C=C/[N+](=O)[O-])c2ccccc21,–,14.6 µM (active)
O=C1NC(CC(=O)N2CCC(n3c(C4CCC4)nc4cccnc43)CC2)c2ccccc21 (centres undefined),-1.68%,–
Cc1[nH]c2ccccc2c1SCC(=O)Nc1nccs1,-6.86%,–
Cc1oc(-c2ccccc2F)nc1CS(=O)CC(=O)NCCN1CCCCC1C (centres undefined),25.6%,–
O=C(N/N=C/c1ccco1)c1csc2c1CCCC2,–,5.8 µM (active)
O=C(CCc1ccccc1)Nc1ccnn1C1CCN(Cc2ccc(OCCO)cc2)CC1,18.5%,–
Cc1nc2ccc(C(=O)O)cc2[nH]1,-0.0869%,–
CCOc1ccc(N(Cc2ccccc2)C(=O)c2nc(SCC)ncc2Cl)cc1,–,6.51 µM (active)
COC(=O)C1(O)CC(C(C)C)=NN1C(=O)c1ccc(Cl)cc1 (centres undefined),-9.27%,–
CC(=O)N1CCN(CC(c2ccccc2)c2ccccc2)CC1,-19.7%,–
COC(=O)c1cccc([N+](=O)[O-])c1CS(=O)(=O)c1ccc(C)cc1,0.149%,–
C=CC1=C(C(=O)O)N2C(=O)[C@@H](NC(=O)/C(=N/OCC(=O)O)c3csc(N)n3)[C@H]2SC1,-3.69%,–
COc1ccccc1C(=O)COC(=O)CSCC(=O)Nc1cc(C)on1,1.01%,–
O=C(Cc1ccccn1)c1ccc(O)cc1O,-10.7%,–
COC(=O)c1sccc1N/N=C(\C)c1ccc(F)c(Cl)c1,-16.8%,–
Cc1cc2cc(CNC(=O)c3ccc(S(=O)(=O)N4CCOCC4)cc3)ccc2[nH]1,-11.8%,–
OC1CN=C2Sc3ccccc3N2C1 (centres undefined),-19.7%,–
Cc1cccc(-c2noc(CCC(=O)NC3CCCC3)n2)c1,-23.5%,–
COCCCNC(=O)Cc1ccc(-n2c(C)nc3cccnc32)cc1,-5.57%,–
COc1ccccc1NC(=O)c1cc(N2C(=O)C3C4CCC(C4)C3C2=O)ccc1Cl (centres undefined),3.87%,–
O=C(Nc1ccc(S(=O)(=O)Nc2nccs2)cc1)c1cccc(S(=O)(=O)N2CCOCC2)c1,15%,–
CNCC(O)c1ccc(O)c(O)c1 (centres undefined),-15.9%,–
CCOC(=O)N1CCN(C(=O)CNC(=O)Cc2ccc(Cl)cc2)CC1,-16.7%,–
CCOc1ccc(C2C(C(=O)Nc3ccc(Cl)cc3)=C(C)Nc3nc(C(F)(F)F)nn32)cc1 (centres undefined),–,14.6 µM (active)
Cc1cccc(-c2noc(-c3ccc(F)cc3)n2)c1,1.15%,–
CC(C)NC(=O)/C(C#N)=C\c1ccc(N(C)C)c(Br)c1,-16.7%,–

SMILES,"activity change, negative = growth inhibition",Potency
CC(C)[C@H](CO)Nc1nc(Nc2cc(N)cc(Cl)c2)c2ncn(C(C)C)c2n1,–,2.99 µM (active)
COc1ccccc1C(=O)COC(=O)CNS(=O)(=O)c1ccc(NC(C)=O)cc1,-3.88%,–
COc1ccc(CN2CCNC(=O)C2CC(=O)NCc2cn[nH]c2-c2ccccc2)c(F)c1 (centres undefined),-16.8%,–
NCC(=O)c1cccc2ccc[n+]([O-])c12,-0.678%,–
CSc1ncccc1C(=O)OCC(=O)N1CCOCC1,-3.53%,–
CCOC(=O)N1CCN(C(=O)C[C@@H]2C[C@@]3(C(=O)OC)CC(C)(C)CC=C3N(Cc3ccco3)C2=O)CC1,–,18.4 µM (active)
O=C(/C=C/c1ccc(Cl)cc1Cl)c1cccnc1,–,14.6 µM (active)
O=C(Nn1cc(C(=O)N2CCN(c3ccccc3F)CC2)c2ccccc2c1=O)c1cnccn1,–,13 µM (active)
COc1ccc(CNC(=O)c2ccc(NS(=O)(=O)c3ccc4[nH]c(=O)[nH]c4c3)cc2)cc1OC,-1.23%,–
O=C(CCNC(=O)c1ccccc1Cl)NN=Cc1ccco1,-0.295%,–
CCc1ccccc1NS(=O)(=O)c1ccc2nc(-c3ccccc3)[nH]c2c1,–,9.2 µM (active)
Cc1ccc(C)c(NC(=O)C2Cc3ccccc3CN2C(=O)OCc2ccccc2)c1 (centres undefined),–,20.6 µM (active)
O=C(Nc1ccccc1C(=O)N1CCOCC1)c1ccc(Cl)cc1,4.37%,–
O=C(Nc1ccccc1)c1ccccc1OCc1ccccc1,-23.2%,–
NC(=O)C1CCN(C(=O)CC2C(=O)NCCN2Cc2cccc(Oc3ccccc3)c2)CC1 (centres undefined),8.81%,–
Cc1nnc(SCC(=O)N2CCc3ccccc3C2)s1,-19%,–
OCCN1CCN(c2nnc(-c3ccccc3)c3ccccc23)CC1,9.89%,–
CC(C)C[C@H](NC(=O)C1CCC(CNC(=O)[C@@H]2CCCN2C(=O)OC(C)(C)C)CC1)C(=O)O (some centres undefined),-8.04%,–
O=C(CSc1nncs1)NC1CCCc2ccccc21 (centres undefined),12.5%,–
Cc1c(Cl)c([N+](=O)[O-])nn1CC(=O)NCC1CCCO1 (centres undefined),7.74%,–
CSC1=NC2(C)CCCCC2C12C=CC(=O)C=C2 (centres undefined),13.8%,–
C=CCOc1ccc(/C=C/C(=O)OCC(=O)NC2CCCCCC2)cc1,-3.43%,–
O=[N+]([O-])c1ccc(Oc2ccc(F)cc2Br)c2ccncc12,–,23.1 µM (active)
COC(=O)C1(S(=O)(=O)C2(C(=O)OC)CCCC2)CCCC1,-4.39%,–
COC(=O)c1ccc(C(=O)OC)c(NC(=S)N2CCCCC2)c1,0.473%,–
COc1ccc(NC(=O)CN(C)C(=O)c2n[nH]c3ccccc23)cc1,-22.5%,–

SMILES,"activity change, negative = growth inhibition",Potency
Cc1cccc(N2CCN(c3c(CN4CCCC4)c(=O)oc4ccccc34)CC2)c1C,5.73%,–
Cc1ccc(CSc2nc3ccsc3c(=O)n2CCC(C)C)cc1,–,23.1 µM (active)
CN(CC(=O)NC(=O)Nc1ccccc1F)Cc1ccccc1,-25.6%,–
CN(C(=O)CC1C(=O)NCCN1Cc1ccc(F)cc1Cl)C1CCCCC1 (centres undefined),0.124%,–
CCOc1c(Br)cc(/C=C2\C(=O)N(CCC#N)N=C2C)cc1OC,–,29.1 µM (active)
COc1ccc(C(=O)N2CCC3(CCCN(C(c4ccccc4)c4ccccc4)C3)CC2)cc1,-2.93%,–
Cc1ccc(NC(=S)N2CCCC(c3ccccc3)=N2)cc1,-16.8%,–
CN(C)c1ncc2nc(-c3ccc(F)cc3)c(=O)n(Cc3ccc(F)cc3)c2n1,15.1%,–
Cn1c(SCC(=O)c2ccccc2)ncc(C(=O)Nc2ccc(F)cc2)c1=O,-26.2%,–
CC(C)=CCCC1(C)C=Cc2c(ccc3c2[nH]c2cc(O)c(C)cc23)O1 (centres undefined),–,16.4 µM (active)
COC(=O)c1ccc(COC(=O)C2CCN(S(=O)(=O)c3c(Cl)cccc3Cl)CC2)o1,-2.71%,–
Cc1ccc(C(=O)N(CN2CCCC2=O)c2ccc(F)cc2)cc1,-5.03%,–
COc1ccccc1/C=C1\SC(=O)N(CCC(=O)N(C)C2CCS(=O)(=O)C2)C1=O (centres undefined),-17.3%,–
CCN(CC)S(=O)(=O)c1ccc2nc(COC(=O)c3n[nH]c4ccccc34)[nH]c2c1,-17.7%,–
CCCCCC(=O)N1CCN(S(=O)(=O)c2ccc3c(c2)OCCCO3)CC1,-29%,–
COc1cccc(NC(=O)C2CCN(c3cc(C)nc4c(-c5ccc(Cl)cc5)c(C)nn34)CC2)c1,-9.69%,–
CC(=O)c1cccc(NC(=O)C2COc3ccccc3O2)c1 (centres undefined),8.91%,–
Cc1c(C(=O)NCCCc2ccccc2)cccc1[N+](=O)[O-],-11.1%,–
CCC1Oc2ccc(Cl)cc2N(CC(=O)O)C1=O (centres undefined),-17.8%,–
CCOc1ccc(-c2n[nH]c3c2C(c2ccccc2OC)N(c2ccc(Br)cc2)C3=O)cc1 (centres undefined),–,14.6 µM (active)
COc1ccc(NC(=O)c2ccccc2CC[N+](=O)[O-])cc1,1.08%,–
Cc1cccc(NC(=O)CSc2nnc(CCNC(=O)OC(C)(C)C)o2)c1C,-2.72%,–
CCOC(=O)c1cc2c(=O)n3ccccc3nc2n(CCCOC)c1=NC(=O)C(C)Oc1ccccc1 (centres undefined),-24.7%,–
COc1cc(NC(=O)c2cccnc2SC)cc(OC)c1,-9.43%,–
Cn1nnnc1NCc1ccc(Cl)c(Cl)c1,-15%,–
O=C(c1ccc(Cl)cc1)n1nc(-c2cccnc2)nc1NCc1ccc(F)cc1,-17.7%,–
